Measurements from PubChem BioAssay.
Activity calls are given as the source filed them.

Legend:
[1] = small molecules captured by biotinylated probe aFSTL3 – biochemical, small-molecule microarray, fluorescence 635/667, stem cell growth factor project, primary screen (AID 1064); conditions: higher = more signal;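 note: measures binding of the biotinylated anti-FSTL3 antibody to printed compounds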
[2] = binders from COS7 lysate, DM2A8 probe, primary screen, torsin A project, cell lysate, small-molecule microarray, fluorescence 635/667 (AID 1065); conditions: higher = more signal, COS7 lysate expressing mutant human TOR1A
[3] = small molecules captured by biotinylated probe aFGF2 – biochemical, small-molecule microarray, fluorescence 635/667, stem cell growth factor project, primary screen (AID 1067); conditions: higher = more signal;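 note: measures binding of biotinylated aFGF2 protein to printed compounds on slides; z-score merges feature fluorescence and signal-to-noise across triplicate slides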
[4] = small molecules captured by biotinylated probe aFGF10 – biochemical, small-molecule microarray, fluorescence 635/667, stem cell growth factor project, primary screen (AID 1071); conditions: higher = more signal;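 note: score merges 667 nm spot intensity and signal to noise from triplicate slides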
[5] = target: Neurogenic locus notch homolog protein 2 (Homo sapiens) (UniProt Q04721); test: small molecules binding Notch2 protein – biochemical, small-molecule microarray, 635 nm fluorescence, stem cell growth factors, primary screen (AID 1073); conditions: higher = more signal
[6] = target: Pro-neuregulin-1, membrane-bound isoform (Homo sapiens) (UniProt Q02297); test: small molecules binding neuregulin-1 protein – biochemical, small-molecule microarray, fluorescence 635/667, psychiatric disease protein project, primary screen (AID 1075); conditions: NRG1 binding, 635 nm fluorescence, higher = more signal;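 note: score combines 667 nm spot fluorescence with signal to noise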
[7] = test system: Neuregulin-1 EGF-like domain; test: small molecules binding NRG1 EGF domain – biochemical, small-molecule microarray, 635 nm fluorescence, primary screen (AID 1081); conditions: higher = more signal;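 note: binding of the protein to compounds printed on small-molecule microarray slides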
[8] = FRG1 expression reporter modulators in myotubes – cell-based, C2C12 myotubes, firefly/Renilla luciferase, luminescence, FRG1 inhibition for FSHD, primary screen (AID 1084); conditions: FRG1 promoter luciferase, higher = more signal, called active from +8 up or from −8 down
[9] = small molecules captured by biotinylated probe aFST – biochemical, small-molecule microarray, fluorescence 635/667, stem cell growth factor project, primary screen (AID 1086); conditions: higher = more signal;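 note: score merges 667 nm fluorescence with signal-to-noise of each printed compound spot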
[10] = binders of probe aHhip on microarray, primary screen, stem cell growth factor project, biochemical, small-molecule microarray, fluorescence 635/667 (AID 1087); conditions: higher = more signal;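 note: score merges spot fluorescence at 667nm with spot signal to noise ratio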
[11] = test system: PRMT1 (protein arginine N-methyltransferase 1); test: small molecules binding arginine methyltransferase PRMT1 – biochemical, small-molecule microarray, 635 nm fluorescence, primary screen (AID 1088); conditions: higher = more signal;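 note: binding of Prmt1 protein to compounds spotted on small-molecule microarray slides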
[12] = growth effects on S. cerevisiae YJM789 – YJM789 clinical isolate, OD600, 24 h, basal, primary screen (AID 1089); conditions: higher = more signal, called active from +8 up or from −8 down;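 note: growth of clinical yeast isolate S. cerevisiae YJM 789 seeded 1000 cells per well; test concentration not given here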
[13] = S. pombe growth modifiers, basal conditions – strain 972, OD600, 24 h, no modulator, primary screen (AID 1090);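 note: basal condition with compound alone and no growth modifier present; test concentration not given here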; conditions: S. pombe 972 growth, higher = more signal, called active from +8 up or from −8 down
[14] = budding yeast growth modifiers under rapamycin – strain BY4716, OD600, 96 h, primary screen (AID 1091); note: test concentration not given here; conditions: S. cerevisiae BY4716 + rapamycin, higher = more signal, called active from +8 up or from −8 down
[15] = target: Torsin-1A-interacting protein 2 (Homo sapiens) (UniProt Q8NFQ8); test: small molecules binding lysate-expressed LULL1 – cell lysate, human LULL1 lysate, 635/667 nm fluorescence, primary screen (AID 1092); conditions: small-molecule microarray, hLULL1 lysate binding, 635 nm fluorescence; higher = more signal;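 note: probe is lysate of COS7 cells overexpressing human LULL1; score merges per-feature 667 nm fluorescence with signal-to-noise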
[16] = optical density change of DRC41 E. coli – strain DRC41, OD650, 24 h, E. coli filamentation project, primary screen (AID 1093);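 note: MC1000 strain lacking acrAB efflux and sulA so SOS filamentation is blocked; test concentration not given here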; conditions: E. coli DRC41 growth, higher = more signal, called active from +8 up or from −8 down
[17] = probe aLefty2 binding to arrayed compounds – biochemical, biotinylated probe, 635/667 nm fluorescence, primary screen (AID 1094); conditions: small-molecule microarray, higher = more signal;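 note: score merges spot fluorescence near 667 nm with spot signal-to-noise ratio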
[18] = test system: Noggin (protein binding on small-molecule microarray); test: small molecules binding Noggin protein – biochemical, 635/667 nm fluorescence, primary screen (AID 1095); conditions: 635 nm fluorescence, higher = more signal;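 note: score merges 667 nm feature fluorescence with signal to noise over triplicate slides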
[19] = target: Neurogenic locus notch homolog protein 3 (Homo sapiens) (UniProt Q9UM47); test: small molecules binding NOTCH3 protein – biochemical, 635/667 nm fluorescence, primary screen (AID 1096); conditions: small-molecule microarray, 635 nm fluorescence, higher = more signal
[20] = probe aEGFR binding to arrayed compounds – biochemical, biotinylated probe, 635/667 nm fluorescence, primary screen (AID 1097); conditions: small-molecule microarray, higher = more signal;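 note: probe is a biotinylated anti-EGFR antibody binding compounds printed on slides; score combines fluorescence near 667 nm and signal to noise of each spot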

Chain of Neurogenic locus notch homolog protein 2 (Homo sapiens) (Q04721 whole entry, looked up, canonical isoform): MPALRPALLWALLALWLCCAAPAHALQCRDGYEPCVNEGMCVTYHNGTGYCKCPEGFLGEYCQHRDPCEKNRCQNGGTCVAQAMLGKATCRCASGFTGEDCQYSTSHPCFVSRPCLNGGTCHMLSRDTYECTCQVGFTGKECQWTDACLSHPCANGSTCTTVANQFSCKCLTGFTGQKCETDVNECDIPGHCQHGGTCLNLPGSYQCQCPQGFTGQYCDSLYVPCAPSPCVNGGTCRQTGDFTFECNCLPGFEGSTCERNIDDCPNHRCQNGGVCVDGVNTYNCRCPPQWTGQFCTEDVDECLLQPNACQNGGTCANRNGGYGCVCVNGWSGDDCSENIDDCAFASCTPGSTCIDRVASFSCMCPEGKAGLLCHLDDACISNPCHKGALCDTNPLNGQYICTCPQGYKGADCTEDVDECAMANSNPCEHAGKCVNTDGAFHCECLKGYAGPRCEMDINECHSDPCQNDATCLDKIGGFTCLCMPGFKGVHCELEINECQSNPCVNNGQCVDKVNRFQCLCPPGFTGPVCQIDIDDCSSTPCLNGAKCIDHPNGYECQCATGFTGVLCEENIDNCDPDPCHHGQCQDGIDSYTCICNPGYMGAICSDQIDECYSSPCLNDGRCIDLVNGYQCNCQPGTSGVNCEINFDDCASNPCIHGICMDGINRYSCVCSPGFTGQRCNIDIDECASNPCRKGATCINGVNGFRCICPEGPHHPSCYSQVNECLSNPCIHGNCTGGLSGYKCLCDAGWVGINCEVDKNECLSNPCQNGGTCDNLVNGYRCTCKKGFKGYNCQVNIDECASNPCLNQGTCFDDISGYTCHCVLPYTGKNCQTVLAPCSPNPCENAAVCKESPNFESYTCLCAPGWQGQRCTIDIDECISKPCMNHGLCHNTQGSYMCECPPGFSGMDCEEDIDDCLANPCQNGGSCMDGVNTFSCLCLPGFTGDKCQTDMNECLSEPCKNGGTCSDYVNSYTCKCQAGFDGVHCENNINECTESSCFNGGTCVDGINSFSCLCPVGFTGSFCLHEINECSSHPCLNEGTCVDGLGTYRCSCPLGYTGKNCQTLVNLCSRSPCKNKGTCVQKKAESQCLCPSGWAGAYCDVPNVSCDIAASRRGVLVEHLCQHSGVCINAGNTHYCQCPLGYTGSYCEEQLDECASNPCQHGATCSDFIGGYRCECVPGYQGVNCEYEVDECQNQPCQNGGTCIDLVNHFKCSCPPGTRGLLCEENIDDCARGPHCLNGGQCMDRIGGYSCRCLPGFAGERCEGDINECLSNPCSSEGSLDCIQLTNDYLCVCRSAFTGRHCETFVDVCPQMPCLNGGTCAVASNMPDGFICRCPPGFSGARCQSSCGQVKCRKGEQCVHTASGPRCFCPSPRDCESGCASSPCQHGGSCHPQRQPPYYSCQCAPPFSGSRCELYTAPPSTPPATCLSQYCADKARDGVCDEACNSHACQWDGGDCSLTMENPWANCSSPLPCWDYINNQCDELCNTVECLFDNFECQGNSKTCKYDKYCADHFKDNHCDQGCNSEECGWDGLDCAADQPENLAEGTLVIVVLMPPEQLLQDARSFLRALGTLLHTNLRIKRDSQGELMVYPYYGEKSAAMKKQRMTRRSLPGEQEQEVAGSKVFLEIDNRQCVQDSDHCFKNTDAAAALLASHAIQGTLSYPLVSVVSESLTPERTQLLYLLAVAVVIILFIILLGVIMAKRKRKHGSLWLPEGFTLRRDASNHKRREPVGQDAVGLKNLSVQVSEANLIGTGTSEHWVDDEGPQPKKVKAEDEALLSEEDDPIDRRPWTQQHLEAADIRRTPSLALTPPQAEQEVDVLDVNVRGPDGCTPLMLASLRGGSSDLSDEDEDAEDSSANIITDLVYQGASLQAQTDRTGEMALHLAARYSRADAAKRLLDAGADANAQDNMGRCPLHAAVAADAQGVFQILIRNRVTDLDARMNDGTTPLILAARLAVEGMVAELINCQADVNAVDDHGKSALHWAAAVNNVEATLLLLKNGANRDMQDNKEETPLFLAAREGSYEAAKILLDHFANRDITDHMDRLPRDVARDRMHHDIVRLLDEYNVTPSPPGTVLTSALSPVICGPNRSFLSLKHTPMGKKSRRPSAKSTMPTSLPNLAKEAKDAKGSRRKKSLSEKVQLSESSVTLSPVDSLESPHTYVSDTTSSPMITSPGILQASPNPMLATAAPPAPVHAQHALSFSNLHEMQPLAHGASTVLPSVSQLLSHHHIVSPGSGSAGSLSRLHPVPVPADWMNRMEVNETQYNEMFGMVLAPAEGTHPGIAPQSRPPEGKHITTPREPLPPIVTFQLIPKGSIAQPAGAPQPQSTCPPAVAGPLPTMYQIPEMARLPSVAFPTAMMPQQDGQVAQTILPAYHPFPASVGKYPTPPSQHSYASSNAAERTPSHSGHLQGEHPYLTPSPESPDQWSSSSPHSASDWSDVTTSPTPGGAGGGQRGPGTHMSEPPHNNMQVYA
Chain of Pro-neuregulin-1, membrane-bound isoform (Homo sapiens) (Q02297 whole entry, looked up, the tested form may be a part, canonical isoform): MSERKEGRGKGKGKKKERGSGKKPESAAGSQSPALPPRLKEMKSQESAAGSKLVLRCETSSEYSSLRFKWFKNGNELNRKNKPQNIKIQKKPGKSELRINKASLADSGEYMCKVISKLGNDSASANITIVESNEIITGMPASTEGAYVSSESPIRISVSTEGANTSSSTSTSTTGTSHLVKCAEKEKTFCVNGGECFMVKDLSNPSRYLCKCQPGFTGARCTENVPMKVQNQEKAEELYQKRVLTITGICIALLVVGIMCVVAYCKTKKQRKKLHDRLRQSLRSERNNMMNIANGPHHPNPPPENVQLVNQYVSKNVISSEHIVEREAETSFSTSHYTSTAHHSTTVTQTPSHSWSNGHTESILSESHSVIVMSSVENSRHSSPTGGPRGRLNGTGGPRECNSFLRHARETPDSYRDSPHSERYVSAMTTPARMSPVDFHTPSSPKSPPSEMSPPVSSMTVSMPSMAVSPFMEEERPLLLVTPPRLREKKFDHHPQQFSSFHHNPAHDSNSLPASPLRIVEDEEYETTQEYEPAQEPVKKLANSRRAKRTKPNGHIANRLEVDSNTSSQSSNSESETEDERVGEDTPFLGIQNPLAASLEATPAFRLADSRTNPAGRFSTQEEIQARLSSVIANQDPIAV
Chain of Torsin-1A-interacting protein 2 (Homo sapiens) (Q8NFQ8 whole entry, looked up): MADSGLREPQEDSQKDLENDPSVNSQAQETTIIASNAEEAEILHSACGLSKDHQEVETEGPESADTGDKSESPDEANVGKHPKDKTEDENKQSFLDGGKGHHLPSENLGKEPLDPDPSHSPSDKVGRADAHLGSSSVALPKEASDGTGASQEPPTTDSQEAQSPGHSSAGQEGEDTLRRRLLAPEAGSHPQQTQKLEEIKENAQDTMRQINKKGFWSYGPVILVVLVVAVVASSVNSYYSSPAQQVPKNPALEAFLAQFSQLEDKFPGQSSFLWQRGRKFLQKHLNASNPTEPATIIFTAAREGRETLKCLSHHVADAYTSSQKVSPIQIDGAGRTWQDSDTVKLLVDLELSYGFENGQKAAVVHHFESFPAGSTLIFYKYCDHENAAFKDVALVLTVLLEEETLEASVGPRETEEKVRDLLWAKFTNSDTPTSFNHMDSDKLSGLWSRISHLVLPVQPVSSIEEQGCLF

| Structure (SMILES) | composite z-score [1] | composite z-score [2] | composite z-score [3] | composite z-score [4] | composite z-score [5] | composite z-score [6] | composite z-score [7] | z-score [8] | composite z-score [9] | composite z-score [10] | composite z-score [11] | z-score [12] | z-score [13] | z-score [14] | composite z-score [15] | z-score [16] | composite z-score [17] | composite z-score [18] | composite z-score [19] | composite z-score [20] |
| --- | --- | --- | --- | --- | --- | --- | --- | --- | --- | --- | --- | --- | --- | --- | --- | --- | --- | --- | --- | --- |
| C=CCC(OC(C)=O)[C@@H]1[C@@H](N(Cc2ccc(-c3cccc(C(F)(F)F)c3)o2)C(=O)c2cccc3ccccc23)c2cc(OCCCO)ccc2N1C(=O)c1ccc2ccccc2c1 (stereo not given in full) | 0.125 | -0.132 | -0.0909 | 0.224 | -0.365 | 0.62 | -0.332 | 0.141 (inactive) | -0.0637 | -0.15 | -0.429 | 0.611 (inactive) | 0.609 (inactive) | -0.549 (inactive) | -0.255 | 0.0268 (inactive) | -0.0728 | 0.307 | -0.1 | -0.122 |
| CN(C)CCCCNC(=O)[C@H]1C[C@H]2C(=O)NCC(=O)N2[C@H]1c1cccc(OCCO)c1 | -0.295 | -0.0314 | -0.155 | -0.224 | -0.342 | 0.401 | 1.19 | 0.836 (inactive) | -0.324 | -0.485 | 0.826 | 0.259 (inactive) | 1.06 (inactive) | -0.431 (inactive) | 1.6 | 0.52 (inactive) | -0.121 | 0.938 | 1.01 | -0.3 |
| CCCCC(=C=CC[C@@H](O)c1cccc(OCCO)c1)CCO | -0.219 | -0.555 | -0.057 | 0.601 | -0.277 | -0.0951 | 0.345 | -0.225 (inactive) | 0.0204 | -0.128 | 0.468 | 0.633 (inactive) | 0.111 (inactive) | -0.238 (inactive) | 0.111 | 0.863 (inactive) | -0.179 | -0.0301 | 0.098 | -0.152 |
| CCN(CC)c1ccc(N2CC=CC34O[C@@H]5C=CCOC(=O)[C@@H]5[C@H]3C(=O)N(CCO)[C@@H]4C2=O)cc1 (stereo not given in full) | 0.73 | -0.0324 | -0.144 | -1.03 | -1.51 | -0.0687 | 0.504 | 0.737 (inactive) | -0.568 | -0.353 | -0.503 | 0.907 (inactive) | -1.02 (inactive) | -0.108 (inactive) | 0.174 | 1.47 (inactive) | -0.0041 | -1.35 | -0.373 | -0.334 |
| C=CC[C@]1(C(=O)NCc2ccccc2)COC(c2ccc(OCCCO)cc2)=N1 | 2.17 | 2.12 | -0.008 | -0.588 | -0.813 | 1.09 | 0.521 | 0.235 (inactive) | 0.946 | -0.335 | 0.822 | -1.4 (inactive) | -4.95 (inactive) | -1.22 (inactive) | 2.87 | 1.34 (inactive) | 0.843 | -1 | -0.447 | -0.0675 |
| COCCOC(=O)N1C(=O)[C@@]2(c3cc(C#CC4=CCCCC4)ccc31)[C@H](c1ccccc1OCCO)N1[C@H](c3ccccc3)[C@H](c3ccccc3)OC(=O)[C@H]1[C@@H]2C(N)=O | -0.42 | 0.599 | 0 | 0.525 | 0.931 | -0.253 | 1.05 | -0.89 (inactive) | 0.366 | -0.217 | 1.56 | 0.05 (inactive) | -0.96 (inactive) | 1.69 (inactive) | 1.66 | 2.66 (inactive) | -0.107 | 1.39 | 1.1 | -0.0211 |
| CCOC(=O)C1=CC[C@@H](c2ccccc2Cl)N(S(=O)(=O)c2ccc(C)cc2)[C@H]1c1cccc(OC)c1 | -0.329 | 0.0632 | -0.0276 | 0.317 | 0.408 | 0.0948 | 0.971 | -0.38 (inactive) | 0.289 | 0.0139 | 0.336 | 0.318 (inactive) | 0.957 (inactive) | 2.88 (inactive) | 1.84 | -1.08 (inactive) | -0.186 | -0.0339 | 0.506 | -0.125 |
| C=C(COC)/C(=C/C[C@H](OC(=O)c1ccncc1)c1cccc(OCCO)c1)c1cnc2ccccc2c1 | -0.125 | 0.544 | -0.103 | 0.427 | 1.41 | 1.3 | 1.28 | 2.63 (inactive) | 0.841 | -0.134 | 1.54 | -2.15 (inactive) | -0.677 (inactive) | 0.0694 (inactive) | 1.75 | -0.0055 (inactive) | 0.0333 | 1.53 | 1.03 | -0.0025 |
| CCOC(=O)C1=CCC(c2cc3ccccc3[nH]2)N(S(=O)(=O)c2ccccc2[N+](=O)[O-])C1 (stereo not given) | -0.191 | 0.0999 | -0.0481 | 0.465 | 1.37 | 1.48 | 0.957 | -2.98 (inactive) | 0.361 | 0.0505 | 0.659 | -0.134 (inactive) | 1.18 (inactive) | 1.41 (inactive) | 3.07 | -0.424 (inactive) | -0.125 | 0.674 | 0.356 | 0.0357 |
| COCCCN1C(=O)[C@@]2(Cc3ccccc31)c1ccccc1C(=O)N(Cc1ccccc1OC)[C@H]2c1ccc(CO)cc1 | 0.303 | -0.457 | -0.122 | -0.279 | -0.228 | 0.731 | -0.944 | -0.193 (inactive) | 0.023 | -0.181 | 0.727 | -1.14 (inactive) | -0.2 (inactive) | -1.33 (inactive) | 1.04 | 0.258 (inactive) | 0.0224 | -0.913 | -0.274 | -0.108 |
